Measured values as given in paper PMC12431657, “Discovery and mechanistic insights of dibenzoylmethane as a broad spectrum inhibitor of coronavirus” (PLOS Pathogens, 2025).
Read-outs that look alike come from different tables or passages of the source. Screen size: about 3,300 compounds; about 95 (3%) showed an effect of 50% or more. The entries come from a sample that favours strong results as a whole.

Test system: HCoV-229E
Parameters: species or system Huh-7; HTS, protection from HCoV-229E induced cell death, luminescent cell viability (CellCounting-Lite 2.0), inhibition rate
Details: 24 h post infection, 1 h compound pre-incubation, 10 µM, inhibitor

| Compound | 229E Inhibition rate | 229E Inhibition rate (229E Inhibition rate, 24 h) |
| --- | --- | --- |
| C[C@@H]1O[C@H]2O[C@H]3[C@@H](OC[C@H](O)[C@@H]3O)OC(=O)[C@]34CCC(C)(C)C[C@H]3C3=CC[C@@H]5[C@@]6(C)C[C@H](O)[C@H](O[C@@H]7O[C@H](CO)[C@@H](O)[C@H](O)[C@H]7O[C@@H]7OC[C@H](OC(=O)C[C@](C)(O)CC(=O)O[C@@H]1[C@@H](O[C@@H]1OC[C@@H](O)[C@H](O)[C@H]1O)[C@H]2O)[C@H](O)[C@H]7O)[C@@](C)(CO)[C@@H]6CC[C@@]5(C)[C@]3(C)C[C@H]4O [Tubeimoside II] | 0.9% |  |
| CC1(C)CCC2(CO)C(=C3C=CC4C5(C)CCC(OC6OC(COC7OC(CO)C(O)C(O)C7O)C(OC7OC(CO)C(O)C(O)C7O)C(O)C6O)CC5C(C)(CO)CC4(C)C3(C)CC2O)C1 (stereo not drawn) [Clinodiside A] | 8.8% |  |
| COC(=O)Cc1c[nH]c2ccccc12 [Methyl 2-(1H-indol-3-yl)acetate] | 38.3% |  |
| COc1cc(O)ccc1/C=C/C(=O)c1ccc(O)cc1 [Echinatin] | 0% |  |
| COc1c(/C=C/C(=O)c2ccc(O)cc2)ccc(O)c1O [Licochalcone B] | 25.4% |  |
| C=C(C)[C@H](C)c1cc(/C=C/C(=O)c2ccc(O)cc2)c(OC)cc1O [Licochalcone E] | 61.6% |  |
| CC1=C(O)C(=O)C(C)O1 (stereo not drawn) [Furaneol] | 17.8% |  |
| COc1cc2c(cc1OC)[C@@H](Cc1ccc(Oc3cc(C[C@@H]4c5cc(OC)c(OC)cc5CCN4C)ccc3O)cc1)N(C)CC2 [Dauricine] | 3.6% |  |
| O=C(/C=C/c1ccc(O)c(O)c1)c1ccc(O[C@@H]2O[C@H](CO)[C@@H](O)[C@H](O)[C@H]2O)c(O)c1O [Marein] | 17.9% |  |
| O=C(/C=C/c1ccc(O)c(O)c1)OC[C@@H](O)CO[C@@H]1O[C@H](CO)[C@@H](O)[C@H](O)[C@H]1O [Regaloside C] | 52.3% |  |
| O=C(/C=C/c1ccc(O)c(O)c1)OC[C@H]1O[C@@H](OCCc2ccc(O)c(O)c2)[C@H](O)[C@@H](O)[C@@H]1O [Calceolarioside B] | 10.8% |  |
| Cc1cn([C@@H]2O[C@H](CO)[C@@H](O)[C@H]2O)c(=O)[nH]c1=O [5-Methyluridine] | 14.9% |  |
| CC(C)c1cc2c(c(O)c1O)[C@@]13CCCC(C)(C)[C@@H]1[C@H](OC3=O)[C@H]2O [Rosmanol] | 0% |  |
| CC1NC(=O)CNC1=O (stereo not drawn) [Cyclo(Ala-Gly)] | 39.9% |  |
| CCCCCCCCCCCCCCCCC(C(=O)O)C(O)(CC(=O)O)C(=O)O (stereo not drawn) [Agaric acid] | 18.4% |  |
| CC(C)(O)[C@@H]1CC[C@](C)([C@H]2[C@@H](O)C[C@@]3(C)[C@@H]4C[C@H](O)[C@H]5C(C)(C)[C@@H](O)CC[C@@]56C[C@@]46CC[C@]23C)O1 [Cycloastragenol] | 8.6% |  |
| CC(C)(O)[C@H]1CC[C@@](C)([C@H]2[C@@H](O)C[C@@]3(C)[C@@H]4C[C@H](O)[C@H]5C(C)(C)[C@@H](O)CC[C@@]56C[C@@]46CC[C@]23C)O1 [Cyclogalegenin] | 12.6% |  |
| CN[C@@H](C)[C@H]1[C@H](O)C[C@@]2(C)[C@@H]3CC[C@H]4C(C)(C)[C@@H](NC)CC[C@@]45C[C@@]35CC[C@]12C [Cyclovirobuxine D] | 55.2% |  |

| Compound | 229E Inhibition rate | 229E Inhibition rate (229E Inhibition rate, 24 h) |
| --- | --- | --- |
| CC(O)CC(=O)O (stereo not drawn) [3-Hydroxybutyric acid] | 11.2% |  |
| C/C=C(\C)C(=O)O[C@@H]1c2cc(OC)c(OC)c(OC)c2-c2c(cc3c(c2OC)OCO3)C[C@H](C)[C@@]1(C)O [Tigloylgomisin P] | 40.2% |  |
| COc1cc2c(c(OC)c1OC)-c1c(cc3c(c1O)OCO3)C[C@H](C)[C@@H](C)C2 [Gomisin M2] | 19.3% |  |
| C/C=C(/C)C(=O)O[C@H]1c2cc(OC)c(OC)c(OC)c2-c2c(cc3c(c2OC)OCO3)C[C@H](C)[C@]1(C)O [Schisantherin B] | 54.7% |  |
| COc1ccc2c(c1OC)CC1c3c(cc4c(c3-2)OCO4)CCN1C (stereo not drawn) [Crebanine] | 62.7% |  |
| COc1c2c(cc3c1-c1c(cc4c(c1OC)OCO4)C[C@H](C)[C@H](C)C3)OCO2 [Schisandrin C] | 52.7% |  |
| COc1cc2c(cc1OC)-c1c(OC)c(OC)cc3c1[C@H](C2)N(C)CC3 [Glaucine] | 14.2% |  |
| COc1cc2c(c(OC)c1OC)-c1c(cc3c(c1OC)OCO3)C[C@H](C)[C@H](C)C2 [Schisandrin B] |  | 56.2% |
| COc1cc2c(c(OC)c1OC)-c1c(cc(OC)c(OC)c1OC)C[C@H](C)[C@H](C)C2 [Schisandrin A] | 35.1% |  |
| CN1CCc2cc3c(c4c2C1Cc1ccccc1-4)OCO3 (stereo not drawn) [Roemerine] | 25.9% |  |
| COc1cc2c(c(OC)c1OC)-c1c(cc3c(c1OC)OCO3)C[C@H](C)[C@H](C)C2 [Gomisin N] |  | 42.9% |
| C/C=C(/C)C(=O)O[C@H]1c2cc(OC)c(OC)c(OC)c2-c2c(cc(OC)c(OC)c2OC)C[C@H](C)[C@]1(C)O [Angeloylgomisin Q] | 42.2% |  |
| COc1cc2c(c(OC)c1OC)-c1c(cc3c(c1OC)OCO3)C[C@H](C)[C@@](C)(O)C2 [Schisandrol B] | 7.8% |  |
| COC(=O)/C=C/c1ccc(O)cc1 [Methyl p-coumarate] |  | 15.5% |
| COC(=O)C1=CO[C@@H](O[C@@H]2O[C@H](CO)[C@@H](O)[C@H](O)[C@H]2O)[C@H]2[C@@H]1C=C[C@@]2(O)CO [Gardenoside] | 10.6% |  |
| CCCCCCCCCCCCCCCC(=O)OC[C@H](CO)OC(=O)CCCCCCCCCCCCCCC [1,2-Dipalmitoyl-sn-glycerol] | 6% |  |
| COC(=O)C1=CO[C@@H](O[C@@H]2O[C@H](CO)[C@@H](O)[C@H](O)[C@H]2O)[C@@H]2[C@@H](C)CC(=O)[C@]12O [Hastatoside] | 0% |  |
| C[C@H](CC(=O)O)[C@H]1CC[C@H]2[C@@H]3[C@H](O)C[C@@H]4C[C@H](O)CC[C@]4(C)[C@H]3C[C@H](O)[C@]12C [Norcholic acid] | 0% |  |
